The values that follow come from PubChem BioAssay AID743262 (National Center for Advancing Translational Sciences (NCATS), 2014).

In all, about 1,300 compounds went through this assay and about 25 (2%) were called active. Entries that show only a call come without a potency. Roughly 9% stayed inconclusive and do not appear here. Calls follow the shape of the dose curve; as a rule, active = well fitted activation curve with a large enough effect; inconclusive = small, poorly fitted or top-dose-only effect; inactive = flat fitted curve, though single readings scatter. Only a selection was taken, and actives are over-represented in it overall.
Potency is read from the fitted curve at half-maximal effect.

Chain of Glucagon-like peptide 1 receptor (Homo sapiens) (P43220 whole entry, looked up): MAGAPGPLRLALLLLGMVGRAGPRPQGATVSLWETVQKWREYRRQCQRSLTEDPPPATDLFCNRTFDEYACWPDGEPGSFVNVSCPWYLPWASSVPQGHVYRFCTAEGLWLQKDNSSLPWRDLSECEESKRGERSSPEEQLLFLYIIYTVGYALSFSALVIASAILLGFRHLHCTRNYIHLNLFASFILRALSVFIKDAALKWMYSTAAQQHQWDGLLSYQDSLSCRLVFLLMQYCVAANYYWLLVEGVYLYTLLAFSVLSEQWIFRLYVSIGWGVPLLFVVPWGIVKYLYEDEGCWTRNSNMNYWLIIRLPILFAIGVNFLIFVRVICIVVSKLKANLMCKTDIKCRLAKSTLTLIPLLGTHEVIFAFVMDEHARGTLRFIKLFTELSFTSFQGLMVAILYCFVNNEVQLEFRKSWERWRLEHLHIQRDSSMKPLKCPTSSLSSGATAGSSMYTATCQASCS

The test concerns the target Glucagon-like peptide 1 receptor (Homo sapiens) (UniProt P43220). In words: qHTS of GLP-1 Receptor Agonists: Hit Validation. As to conditions: HEK293 GLP-1R, cAMP-response luciferase, 4-6 h; series mostly up to 46.1 µM. From the text:
The overall goal of this project was to develop a novel assay for discovering small molecule ligands for class B1 G protein-coupled receptors (GPCRs). Very few agonists (or inverse agonists) with generally weak activity for this entire group of physiologically important receptors are known to date. To establish proof-of-principle that this critical bottleneck can be overcome with a suitable screening approach, our studies focused on the class B1 receptor for glucagon-like peptide-1 (GLP-1R), a potential therapeutic target for diabetes and neurodegenerative disease. The assay was developed in a "mix and measure" format using a cell-based functional readout. Toward this goal, stably transfected HEK293 cell clones were established that co-express (i) a cAMP-responsive luciferase reporter gene, and (ii) GLP-1Rs that upon ligand interaction either stimulate (agonists) or inhibit (inverse agonists) luciferase activity. In different cell lines to be used for screening, expressed GLP-1Rs are specifically optimized for high sensitivity detection of either weak agonists (hypersensitive receptor) or inverse agonists (constitutively active receptor mutant). In addition, control cell lines were developed that express either the cAMP-responsive reporter gene without recombinant GLP-1Rs (enabling initial exclusion of GLP-1R independent effects of candidate probes), or the reporter gene together with wild type GLP-1Rs (for confirmation of probe activity at this receptor), or the reporter gene in combination with the constitutively active orphan receptor GPR119 (enabling initial exclusion of GLP-1R independent inhibitory effects of candidate inverse agonists). To that end, this assay was optimized for 1536-well format and screened against the MLSMR. NIH Molecular Libraries Probe Production Network [MLPCN] NIH Chemical Genomics Center [NCGC] Grant: NS064851 PI Name: Martin Beinborn, Tufts Medical Center
In a white solid 1536-well plate, 6 uL of cells are dispensed in DMEM without phenol red, 10% Nu serum, and 1% pen-strep medium. The plates are then incubated for 12 hours at 37 deg C at 5% CO2 before 23 nL of compounds are added. After a 4-6 hr incubation at37 deg C and 5% CO2, 3 uL of detection reagent are added and after a 12 min incubation at RT, a luminescent read is obtained on the ViewLux.
As to `CC(Cc1ccc(O)cc1)NCC(O)c1ccc(O)c(O)c1` (stereo not given), the Potency is 9.2 nM (active).

`CN1CCN=C(c2ccccc2)c2cc(Cl)ccc21`: the Potency entry was “inactive”.

For `O=c1[nH]cnc2nc(-c3ccc(N(CCCl)CCCl)cc3)[nH]c12`, the Potency entry is “inactive”.

As to `C[C@@H]1CN([C@H](C)CO)C(=O)CCCn2cc(nn2)CO[C@H]1CN(C)C(=O)Oc1ccc2ccccc2c1`, the Potency result is “inactive”.

Take `N#Cc1c(/N=C/c2ccc(O)cc2O)sc2c1C1CCN2CC1`: the Potency result was “inactive”.
